Assay results reported in PubChem BioAssay (Tox21).
Results filed as inconclusive are left out. Active and inactive are the calls of the source. Unless noted, calls follow the shape of the dose curve; as a rule, active = well fitted curve in the direction sought with a large enough effect in the repeat runs; inconclusive = weak or mixed curves; inactive = no such curve, though single readings can be large; an effect the other way counts as inactive or inconclusive.

Experiments:
[1] = qHTS assay to identify small molecule antagonists of the thyroid receptor (TR) signaling pathway - cell viability counter screen (AID 743064); also: nearly all actives have a fitted effect of over 50% in size
Outline: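 In-well cytotoxicity read by CellTiter-Fluor (30 min, 37 C) following 23.5 h exposure of GH3 cells bearing a TRE-luciferase sensor. Compounds were added alongside 1 nM (final) T3 to drive TR transactivation.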

[2] = qHTS assay to identify small molecule antagonists of the thyroid receptor (TR) signaling pathway (AID 743065); also: series mostly up to about 70 µM; nearly all actives have a fitted effect of over 55% in size
Outline: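 Antagonism measured as loss of luciferase signal in GH3 cells stably carrying a TRE-luciferase reporter, co-treated with compound and T3 (1 nM final) for 23.5 h at 37 C. Viability was read in the same well by CellTiter-Fluor.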

[3] = system: thyroid hormone receptor (rat, GH3 cells); test: qHTS assay to identify small molecule agonists of the thyroid receptor (TR) signaling pathway (AID 743066; calls by dose curve)
[4] = target: Estrogen receptor (Homo sapiens) (UniProt P03372); test: qHTS assay to identify small molecule antagonists of the estrogen receptor alpha (ER-alpha) signaling pathway (AID 743069; active = well fitted curve in the direction sought with a large enough effect in the signal ratio in the repeat runs, not every such curve was filed as active; the % refers to the signal ratio)
Estrogen receptor (Homo sapiens), sequence (P03372 whole entry, looked up): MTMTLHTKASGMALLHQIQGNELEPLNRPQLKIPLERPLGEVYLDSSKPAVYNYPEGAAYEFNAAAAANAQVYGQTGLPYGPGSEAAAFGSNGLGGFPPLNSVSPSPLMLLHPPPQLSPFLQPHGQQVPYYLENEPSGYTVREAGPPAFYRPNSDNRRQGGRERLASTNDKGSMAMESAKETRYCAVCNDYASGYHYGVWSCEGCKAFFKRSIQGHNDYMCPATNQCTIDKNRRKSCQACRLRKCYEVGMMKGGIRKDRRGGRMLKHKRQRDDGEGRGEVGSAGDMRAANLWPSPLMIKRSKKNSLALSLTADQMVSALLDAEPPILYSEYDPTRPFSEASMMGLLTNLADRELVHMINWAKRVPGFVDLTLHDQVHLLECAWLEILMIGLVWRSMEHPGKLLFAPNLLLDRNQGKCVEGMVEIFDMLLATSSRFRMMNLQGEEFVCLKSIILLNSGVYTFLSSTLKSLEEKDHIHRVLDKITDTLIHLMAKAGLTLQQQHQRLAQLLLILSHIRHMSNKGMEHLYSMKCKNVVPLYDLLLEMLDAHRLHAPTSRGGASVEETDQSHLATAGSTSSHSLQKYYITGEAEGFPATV
Outline: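 ER-alpha-UAS-bla GripTite HEK293 line; 2% charcoal-stripped FBS overnight; plated, 4 hr 37C/5% CO2; cpd in DMSO + 17beta-estradiol, 18 hr 37C; LiveBLAzer B/G FRET substrate 2 hr RT; fluorescence intensity.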

[5] = qHTS assay to identify small molecule antagonists of the estrogen receptor alpha (ER-alpha) signaling pathway - cell viability counter screen (AID 743074; calls by dose curve;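 also: HEK293 cells carrying ER-alpha-UAS-bla reporter stimulated with 17beta-estradiol; nearly all actives have a fitted effect of over 45% in size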)
[6] = target: Estrogen receptor (Homo sapiens) (UniProt P03372); test: qHTS assay to identify small molecule agonists of the estrogen receptor alpha (ER-alpha) signaling pathway (AID 743075; calls by dose curve;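 also: HEK293 GripTite cells with ER-alpha and UAS-driven beta-lactamase reporter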)
[7] = target: Estrogen receptor (Homo sapiens) (UniProt P03372); test: qHTS assay to identify small molecule agonists of the estrogen receptor alpha (ER-alpha) signaling pathway using the BG1 cell line (AID 743079); also: nearly all actives have a fitted effect of over 20% in size
[8] = qHTS assay to identify small molecule antagonists of the estrogen receptor alpha (ER-alpha) signaling pathway using the BG1 cell line (AID 743080; calls by dose curve;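 also: BG1 cells stimulated with 17beta-estradiol alongside compound; series mostly up to about 70 µM; nearly all actives have a fitted effect of over 25% in size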)
Outline: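 BG1Luc4E2, endogenous ER-alpha, 4xERE-luc; 5 d charcoal-stripped FBS, phenol red free; 24 h plating; cpd + 17beta-estradiol 21.5 h, 37 C/5% CO2; CellTiter-Fluor viability 30 min, then ONE-Glo luciferase 30 min RT.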

[9] = qHTS assay to identify small molecule antagonists of the estrogen receptor alpha (ER-alpha) signaling pathway using the BG1 cell line - cell viability counter screen (AID 743081);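 also: compound given together with 17beta-estradiol as the ER stimulus; series mostly up to about 70 µM; nearly all actives have a fitted effect of over 45% in size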
Aromatase (Homo sapiens) = Aromatase (Homo sapiens) (UniProt P11511); test: qHTS assay to identify aromatase inhibitors (AID 743083); also: series mostly up to about 70 µM; nearly all actives have a fitted effect of over 55% in size
Aromatase (Homo sapiens), sequence (P11511 whole entry, looked up): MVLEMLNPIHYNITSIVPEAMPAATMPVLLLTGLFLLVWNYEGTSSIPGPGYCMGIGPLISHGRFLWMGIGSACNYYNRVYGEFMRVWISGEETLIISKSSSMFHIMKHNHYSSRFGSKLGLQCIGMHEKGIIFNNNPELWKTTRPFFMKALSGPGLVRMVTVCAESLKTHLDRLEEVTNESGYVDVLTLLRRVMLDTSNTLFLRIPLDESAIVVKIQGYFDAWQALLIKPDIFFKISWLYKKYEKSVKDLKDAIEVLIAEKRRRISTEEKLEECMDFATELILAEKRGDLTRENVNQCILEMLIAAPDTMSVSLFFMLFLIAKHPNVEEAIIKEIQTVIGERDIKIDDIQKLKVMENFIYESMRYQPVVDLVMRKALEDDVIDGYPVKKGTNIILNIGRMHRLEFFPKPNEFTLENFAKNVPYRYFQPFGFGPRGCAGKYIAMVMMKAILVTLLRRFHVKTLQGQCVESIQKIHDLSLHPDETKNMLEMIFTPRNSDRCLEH

[10] = qHTS assay to identify aromatase inhibitors - cell viability counter screen (AID 743084);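 also: cells stimulated with testosterone during compound exposure; nearly all actives have a fitted effect of over 55% in size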
[11] = target: Aryl hydrocarbon receptor (Homo sapiens) (UniProt P35869); test: qHTS assay to identify small molecule that activate the aryl hydrocarbon receptor (AhR) signaling pathway (AID 743085);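 also: HG2L7.5c1 human HepG2 liver cells with stably integrated DRE-driven firefly reporter; series mostly up to about 70 µM; nearly all actives have a fitted effect of over 15% in size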
Aryl hydrocarbon receptor (Homo sapiens), sequence (P35869 whole entry, looked up): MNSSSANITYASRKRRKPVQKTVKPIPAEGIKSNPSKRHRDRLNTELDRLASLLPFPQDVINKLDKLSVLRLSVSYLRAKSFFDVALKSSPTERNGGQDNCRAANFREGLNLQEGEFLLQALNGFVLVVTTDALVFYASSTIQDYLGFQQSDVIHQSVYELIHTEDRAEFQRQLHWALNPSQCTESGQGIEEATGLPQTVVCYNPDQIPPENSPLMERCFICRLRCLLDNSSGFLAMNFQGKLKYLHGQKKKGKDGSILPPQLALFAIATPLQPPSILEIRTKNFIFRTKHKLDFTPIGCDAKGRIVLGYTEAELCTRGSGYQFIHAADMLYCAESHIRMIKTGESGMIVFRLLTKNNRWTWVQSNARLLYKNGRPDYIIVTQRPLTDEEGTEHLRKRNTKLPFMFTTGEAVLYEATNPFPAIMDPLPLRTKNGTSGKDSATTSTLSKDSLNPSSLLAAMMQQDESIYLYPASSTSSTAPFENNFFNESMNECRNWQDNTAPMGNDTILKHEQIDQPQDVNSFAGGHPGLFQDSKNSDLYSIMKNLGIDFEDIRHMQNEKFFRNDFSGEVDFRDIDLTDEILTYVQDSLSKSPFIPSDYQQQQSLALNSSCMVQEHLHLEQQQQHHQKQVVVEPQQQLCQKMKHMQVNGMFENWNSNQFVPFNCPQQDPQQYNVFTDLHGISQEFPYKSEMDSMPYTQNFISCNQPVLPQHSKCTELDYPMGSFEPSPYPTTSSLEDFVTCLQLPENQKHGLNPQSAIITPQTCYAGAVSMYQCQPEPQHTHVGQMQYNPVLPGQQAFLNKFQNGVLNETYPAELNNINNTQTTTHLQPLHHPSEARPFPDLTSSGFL
Outline: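 Luminescence (ONE-Glo) from a dioxin-responsive-element luciferase reporter in HG2L7.5c1 HepG2 cells after 24 hr compound exposure at 37C; viability measured by CellTiter-Fluor fluorescence beforehand.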

[12] = qHTS assay to identify small molecule that activate the aryl hydrocarbon receptor (AhR) signaling pathway - cell viability counter screen (AID 743086);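 also: HepG2 liver cells carrying the AhR DRE luciferase reporter; series mostly up to about 70 µM; nearly all actives have a fitted effect of over 45% in size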
Outline: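 Cytotoxicity counter screen: CellTiter-Fluor signal (30 min, 37 C) in 4000 HepG2 cells/well carrying the DRE-luciferase reporter, following 24 h compound exposure at 37 C.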

[13] = target: Peroxisome proliferator-activated receptor gamma (Homo sapiens) (UniProt P37231); test: qHTS assay to identify small molecule agonists of the peroxisome proliferator-activated receptor gamma (PPARg) signaling pathway (AID 743094; active = well fitted activation curve with a large enough effect in the signal ratio in the repeat runs, not every such curve was filed as active; the % refers to the signal ratio)
Peroxisome proliferator-activated receptor gamma (Homo sapiens), sequence (P37231 whole entry, looked up): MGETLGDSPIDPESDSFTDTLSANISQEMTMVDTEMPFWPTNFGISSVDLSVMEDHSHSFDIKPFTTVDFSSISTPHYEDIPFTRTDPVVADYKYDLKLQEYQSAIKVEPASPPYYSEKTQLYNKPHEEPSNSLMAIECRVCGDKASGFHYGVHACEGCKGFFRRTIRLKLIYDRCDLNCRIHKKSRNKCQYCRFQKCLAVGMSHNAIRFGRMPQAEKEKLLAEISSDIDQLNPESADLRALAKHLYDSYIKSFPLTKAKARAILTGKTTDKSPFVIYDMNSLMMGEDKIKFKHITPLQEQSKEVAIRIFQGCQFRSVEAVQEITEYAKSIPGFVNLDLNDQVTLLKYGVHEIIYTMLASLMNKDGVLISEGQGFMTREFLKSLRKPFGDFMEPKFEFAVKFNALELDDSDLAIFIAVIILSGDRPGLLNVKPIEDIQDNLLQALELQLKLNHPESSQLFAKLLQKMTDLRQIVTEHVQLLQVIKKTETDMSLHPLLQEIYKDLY
Outline: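 Compounds dissolved in DMSO were added to PPARg UAS-bla HEK293H cells for 17 h at 37C, and reporter expression was quantified by fluorescence intensity after 1 h with LiveBLAzer B/G FRET substrate.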

[14] = target: Peroxisome proliferator-activated receptor gamma (Homo sapiens) (UniProt P37231); test: qHTS assay to identify small molecule antagonists of the peroxisome proliferator-activated receptor gamma (PPARg) signaling pathway (AID 743191; calls by dose curve; also: series mostly up to about 63 µM; nearly all actives have a fitted effect of over 30% in size)
Outline: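 Beta-lactamase reporter under UAS control in HEK293H PPARg-bla cells; compound treatment 17 h at 37C. Read-out: fluorescence intensity after 1 h room-temperature incubation with LiveBLAzer B/G FRET substrate.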

[15] = qHTS assay to identify small molecule antagonists of the peroxisome proliferator-activated receptor gamma (PPARg) signaling pathway - cell viability counter screen (AID 743194); also: nearly all actives have a fitted effect of over 55% in size
Outline: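 Viability was measured as CellTiter-Glo luminescence in GeneBLAzer PPARg UAS-bla HEK293H cells. These cells had been exposed 17 h at 37 C to compounds together with rosiglitazone at 50 nM final, with the beta-lactamase readout taken in the same wells.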

[16] = qHTS assay for small molecule agonists of the antioxidant response element (ARE) signaling pathway - cell viability counter screen (AID 743203; calls by dose curve; also: nearly all actives have a fitted effect of over 55% in size)
Outline: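 Following 16 hrs of compound treatment at 37C, HepG2 cells with an ARE-controlled beta-lactamase gene were lysed with CellTiter-Glo. Luminescence was read after 30 min at room temperature.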

[17] = qHTS assay for small molecule activators of the heat shock response signaling pathway - cell viability counter screen (AID 743209); also: nearly all actives have a fitted effect of over 50% in size
Outline: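 Readout: CellTiter-Glo luminescence, 30 min at room temperature. System: HSE-bla HeLa cells, 1500/well, plated overnight. Treatment: compounds in DMSO, 5 h at 37 C.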

[18] = qHTS assay for small molecule activators of the heat shock response signaling pathway (AID 743210; active = well fitted activation curve with a large enough effect in the signal ratio in the repeat runs, with a control signal flat, not every such curve was filed as active; the % refers to the signal ratio;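 also: HeLa cells with beta-lactamase reporter driven by heat shock elements; series mostly up to about 63 µM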)
Outline: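 HeLa HSE-bla cells, overnight plating; cpd in DMSO 5 h, 37 C; LiveBLAzer B/G FRET substrate 2.5 h RT; fluorescence intensity read.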

[19] = qHTS assay for small molecule agonists of the antioxidant response element (ARE) signaling pathway (AID 743202; active = well fitted activation curve with a large enough effect in the signal ratio in the repeat runs, not every such curve was filed as active; the % refers to the signal ratio)
Outline: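 Quantitative high-throughput format in HepG2 cells bearing an integrated ARE-beta-lactamase reporter. Compound exposure lasted 16 h at 37 C, and fluorescence was read 2 h after adding LiveBLAzer B/G substrate at room temperature.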

Measured: Potency

CC(=O)OCC=C(C)C
inactive: [1] | [2] | [3] | [4] | [5] | [6] | [7] | [8] | [9] | Aromatase (Homo sapiens) | [10] | [11] | [12] | [13] | [14] | [15] | [16] | [17] | [18]

CC(C(=O)O)c1ccc2c(c1)[nH]c1ccc(Cl)cc12 (centres undefined)
inactive: [1] | [2] | [3] | [4] | [5] | [6] | [7] | [8] | [9] | Aromatase (Homo sapiens) | [10] | [11] | [12] | [13] | [15] | [16] | [17] | [18]

CC[N+](CC)(CC)CCOC(=O)C(C1CCCC1)C1CCCC1
inactive: [1] | [2] | [3] | [4] | [5] | [6] | [7] | [8] | [9] | Aromatase (Homo sapiens) | [10] | [11] | [12] | [13] | [14] | [15] | [16] | [17] | [18]

COC(=O)c1ccccc1C
inactive: [1] | [2] | [3] | [4] | [5] | [6] | [7] | [8] | [9] | Aromatase (Homo sapiens) | [10] | [11] | [12] | [13] | [14] | [17] | [18]

OC[C@@H](O)[C@@H](O)CO
inactive: [1] | [2] | [3] | [4] | [5] | [6] | [7] | [8] | [9] | Aromatase (Homo sapiens) | [10] | [11] | [12] | [13] | [15] | [19] | [17] | [18]

COC(=O)c1ccccc1OC
inactive: [1] | [2] | [3] | [4] | [5] | [6] | [7] | [8] | [9] | Aromatase (Homo sapiens) | [10] | [11] | [12] | [13] | [15] | [17]

C=Cc1cccc(C)c1
inactive: [1] | [2] | [3] | [4] | [5] | [6] | [7] | [8] | [9] | Aromatase (Homo sapiens) | [10] | [11] | [12] | [13] | [15] | [16] | [17] | [18]

CN(C)Cc1ccccc1O
inactive: [1] | [2] | [3] | [4] | [5] | [6] | [7] | [8] | [9] | Aromatase (Homo sapiens) | [10] | [11] | [12] | [13] | [14] | [15] | [16] | [17] | [18]
